Data as given in the supplement of paper PMC3334620.
Whole data set: some 33,000 sequences, median “E-score (-0.5 to 0.5)” near -0.012, cut for the highest 2% near 0.27. Only a selection was taken, and the highest values are over-represented in it overall.

What follows are sequences tested against T1, Vhr1 (UniProt P40522) (assay: PBM E-score (8-mer binding enrichment) (E-score (-0.5 to 0.5)); higher = stronger / more preferred TF binding). Conditions: protein concentration: 200 nM; construct: GST-full length.
T1 sequence: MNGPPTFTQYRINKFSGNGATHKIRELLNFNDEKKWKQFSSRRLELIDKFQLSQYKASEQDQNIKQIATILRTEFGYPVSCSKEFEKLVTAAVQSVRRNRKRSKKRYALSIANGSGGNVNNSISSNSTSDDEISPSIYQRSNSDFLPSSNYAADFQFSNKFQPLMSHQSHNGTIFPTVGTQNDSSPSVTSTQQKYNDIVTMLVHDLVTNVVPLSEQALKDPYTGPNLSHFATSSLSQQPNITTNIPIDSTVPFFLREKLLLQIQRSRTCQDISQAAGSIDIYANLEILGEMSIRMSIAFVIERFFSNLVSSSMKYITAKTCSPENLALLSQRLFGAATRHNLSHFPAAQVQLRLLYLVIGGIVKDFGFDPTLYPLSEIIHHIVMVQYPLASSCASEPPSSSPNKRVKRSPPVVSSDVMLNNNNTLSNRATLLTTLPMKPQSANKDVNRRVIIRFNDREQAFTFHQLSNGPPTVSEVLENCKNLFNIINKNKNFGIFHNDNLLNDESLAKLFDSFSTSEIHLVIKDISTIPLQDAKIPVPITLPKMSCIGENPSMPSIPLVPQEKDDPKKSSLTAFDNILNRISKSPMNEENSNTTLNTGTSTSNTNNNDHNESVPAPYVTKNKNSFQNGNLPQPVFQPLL
Description: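 Universal 'all 10-mer' protein binding microarrays (Agilent AMADID 015681) probed with GST-tagged S. cerevisiae TFs (full-length or DBD) made by in vitro transcription/translation (PURExpress), about 100-200 nM. Bound TF was detected with fluorescent anti-GST. Each ungapped 8-mer (which stands for itself and its reverse complement) is scored by the PBM enrichment score (E-score), a modified Wilcoxon-Mann-Whitney statistic from -0.5 to +0.5, computed with the Universal PBM Analysis Suite. Scale: above 0.35 generally sequence-specific binding.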

Sequence | PBM E-score
ACACACAC | 0.316
GTCAATCA | 0.221
AGTGTGAC | 0.209
ATGACTCG | 0.457
AATAGGGC | -0.124
CCAATGGG | -0.103
ACACACAA | 0.226
AGTCGCGA | 0.305
AACGAAGG | -0.252
CCGGAGGC | -0.141
ACATAGAC | 0.0646
ATACTATC | 0.128
GGTGTCCA | -0.0191
AATCACGT | 0.225
CAATCATG | 0.289
CTCAGACC | -0.00267
CAGCGCAC | -0.152
ACGTCAGA | -0.0949
AGTCAAGC | 0.00212
CCGTTCAG | -0.184
ATTCATTG | 0.0738
GACACAGC | 0.129
GGGACACA | 0.297
GTGATATA | 0.0452
GGCTCTAA | -0.0817

Sequence | PBM E-score
TCTCATCA | -0.131
ATTCAATA | -0.0197
CAAGAATC | 0.179
CCATATGA | 0.176
GAGTGTGA | 0.278
GCTGAGCA | 0.149
GCACTGAC | 0.0316
GATGTATA | 0.242
ACCGATTC | -0.0343
CGAAGTGC | -0.107
ACACTCAG | -0.0414
GTGACCCA | 0.267
GCAGCCCA | 0.0376
ACCGCCCC | 0.325
AGTCATCC | 0.464
GTCTGTAA | -0.0248
AACAGCCG | -0.0956
CAACCGCA | 0.0762
GCAATGAC | 0.103
GATAGTAA | 0.0876
ACAGCTGG | -0.119
ACCTCCTG | -0.139
CATGTCTA | 0.0965
CAAGGGCG | -0.203
CGTCACAC | -0.021

Sequence | PBM E-score
ACCCTCCC | 0.307
AGAATCAC | 0.228
CATCATCC | 0.119
ACTACAAC | 0.212
AATCTCTC | -0.0867
AACTCCTA | 0.017
ATGGCTTC | 0.00791
GGCTCAAC | -0.199
GACCAGAC | -0.141
CTGAATCC | 0.224
CGTCGAAG | 0.0798
AGAATCAT | 0.323
ACGTGACT | 0.41
ACGAACCC | -0.119
ACTCATGC | 0.322
ACTTAGGA | -0.198
CGTGGGGA | 0.0323
CACAGACC | 0.307
CTCACCTA | 0.103
ACGATTGA | 0.0265
AATCCACC | 0.154
GCGACTCC | 0.414
GGATCAAC | -0.0769
AGAAGCGC | 0.16
CTGGGTCA | 0.11

Sequence | PBM E-score
ACTGACCA | -0.0638
GAATCAAA | -0.0259
ATCATGGG | 0.272
CGGACTCC | 0.2
GGAGTGCA | 0.14
CATAGTCC | 0.115
GGTCATTA | -0.0362
CCCGAGTA | 0.184
CAGAGTCG | 0.328
CACTGATA | 0.0775
AAGAAAGT | -0.0406
CACACATA | 0.204
TCCCCCCA | -0.233
GACACATA | 0.197
AGTGACGG | 0.00494
TCTGGTCA | 0.0764
ACTCATAC | 0.284
AGACTCGC | 0.136
ATTCATGG | 0.21
CTCCCGCC | 0.0303
CCGACTAC | 0.269
GAATTTCC | -0.0327
GGAGGGGA | 0.219
CTGGCAAG | -0.21
ATGTAGTC | 0.286

Sequence | PBM E-score
TCGACTAA | 0.207
CTAATATA | -0.0362
ATGACTGA | 0.368
ATTGAGTC | 0.387
TCTCCACA | -0.0495
ACTTCTTG | -0.106
GAATCACA | 0.341
CAAGACTG | -0.0294
CACAGTCA | 0.244
CGTCATGC | 0.0219
CCCTATCC | -0.0379
GAGAAAGA | -0.167
AAAGCCAT | -0.0236
AGGAGTCG | 0.339
ATGGCTCG | 0.231
ACACCCAT | 0.191
ACTGAGTC | 0.454
ACAGGGAC | -0.138
AGAGTACT | 0.0467
CACCTACC | -0.125
CCGGGTGA | 0.208
CCCAACAG | -0.0293
AACCCTGA | 0.286
AGGTGTGC | 0.163
CCGACTCG | 0.238

Sequence | PBM E-score
ACGATTGC | 0.0187
CACACAAA | 0.124
GCGTGGCA | -0.22
TACACACA | 0.268
GTAGCATA | 0.079
ATGTCATA | 0.106
CACACAGG | 0.272
GCATATGA | 0.19
ACACATAG | 0.102
ATTCTTAC | -0.00122
CTATATCC | -0.00727
GTTAACGA | -0.043
CAATCACG | 0.211
GCTGTCAA | -0.125
TACGATGA | 0.11
CGGAGCGA | 0.0369
CATTCGCC | 0.00808
CGTGTCTA | 0.124
CCACACAC | 0.143
AAGACTCG | 0.0518
GATAGTCA | 0.357
CAACAATG | 0.168
ATATACTA | 0.257
GCTGACCC | 0.0256
CGAGACTA | 0.202

Sequence | PBM E-score
GATTGGCA | -0.056
CCATATCA | 0.0898
CGGATCTA | -0.0646
ATGGGCTG | 0.198
ATGATTCC | 0.445
GATTCAGC | 0.149
GGATTCAA | -0.0312
TACTCGCA | 0.263
AACTATTG | 0.13
CGCGATTC | 0.278
AACTCACG | 0.109
GACTGGCA | -0.0149
ACTCACAT | 0.286
CTCGACTC | 0.19
CTCAATAC | 0.226
ATGGTATC | 0.287
GCTAGAAA | -0.0866
CACTCAAC | 0.0922
ACTAGTCC | 0.133
AGTCAGCG | 0.347
ATAGTCAG | 0.333
TAGCGTAA | -0.0878
